The results in this text go back to PubChem BioAssay AID463212 (Sanford-Burnham Center for Chemical Genomics, 2010).

Several values for one entry are separate records, joined by “and”; a condition that tells them apart may be missing. Equal values may be shown once. Screen size: about 330,000 compounds; about 4,400 (1.3%) were called active.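 The calls were made as follows: active = growth inhibition of the mutant yeast at or above 50%; inactive = the rest.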 Shown is part of a subset that was picked to be rich in actives.

The test can be described thus: growth inhibition of tim23-1 ts yeast – luminescence, uHTS, primary screen (AID 463212).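 Also: temperature-sensitive mutant grown at 25 °C; plate controls were DMSO-treated mutant yeast for no effect and medium wells lacking yeast for full effect.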 To be noted: S. cerevisiae tim23-1 growth, BacTiter-Glo luminescence, 24 h; at 20 µM; hits give high values.
Turning to `Cc1cc(C)nc(NC2=NCC(=O)N2c2ccc(Cl)cc2)n1`, the inhibition (commonly the relative decrease from the control value, in per cent) is -5.7% (inactive).
In the case of `Cc1ccc(C(C[N+](=O)[O-])c2c(C)cc3ccccn23)cc1` (stereo not given) it was 48.5% (inactive).
For `Cc1ccc(NC(=O)CSc2cccc3cccnc23)c(C)c1`, the inhibition is 19.5% (inactive).
In the case of `O=c1c(-c2ccc3c(c2)OCCO3)c(C(F)(F)F)oc2cc(O)cc(O)c12` it was 58.2% (active); in that of `NC(=O)c1ccsc1NC(=O)c1ccco1`, 6.25% (inactive); in that of `CSc1ccccc1-c1nnc(-c2ccc(Cl)cc2)o1`, 21.3% (inactive).
In the case of `C=CCn1c(P(C)(=O)O)nc2ccccc21` it was 5.79% (inactive) and -9.61% (inactive).
As for `O=C(Nc1cc(-c2ccccc2)nn1-c1ccccc1F)c1ccc([N+](=O)[O-])cc1`, the figure is 18.1% (inactive); as for `CCCNC(=O)Nc1ccccc1C(=O)Nc1ccc(OC)cc1`, 11% (inactive).
With `Cc1cccc(C)c1N1C(=O)CN(Cc2ccccc2)C1=S`, the inhibition was 54.6% (active).
`COc1ccc(N=Nc2c(-c3ccc(OC)cc3)[nH]oc2=O)cc1`: the inhibition was 2.46% (inactive).
In the case of `CCn1c2ccccc2c2cc(NC(=S)N3CCOCC3)ccc21` it was 51.8% (active); in that of `CC1(C)C2CCC1(C)C(OC(=O)CCn1ccnc1)C2` (stereo not given), 13.1% (inactive); in that of `COc1ccc(C)cc1NC(=O)CSc1nnc(CC(=O)Nc2ccccc2F)n1C`, 3.22% (inactive).
As for `COC(=O)c1ccc(CNC(=O)c2ccc(S(=O)(=O)N3CCCCCC3)cc2)cc1`, the figure is 15.9% (inactive); as for `COc1ccccc1C(=O)NC(=O)COC(=O)c1ccco1`, 1.32% (inactive); as for `CCC(C)c1ccc(NC(=O)COC(=O)C2CCCC2)cc1` (stereo not given), 56.9% (active).
As for `COC(=O)NNC1=CC(=O)CC(C)(C)C1`, the figure is -3.94% (inactive); as for `CC(C)(C)OC(=O)NCCCC1=CC2=CC(=O)C(C)(OC(=O)c3ccco3)C(=O)C2=CO1` (stereo not given), 13.3% (inactive); as for `COc1ccccc1C(C)NC(=O)Cc1ccsc1` (stereo not given), -5.87% (inactive).
In the case of `O=C(NCCc1ccco1)c1nn(Cc2ccccc2)c(=O)c2ccccc12`, the inhibition is 8.6% (inactive).
In the case of `COCCOC(=O)C1=C(C)N=c2s/c(=C\c3cccs3)c(=O)n2C1c1cccs1` (stereo not given) it was -11.4% (inactive); in that of `CN1C(=O)/C(=N/OC(=O)c2ccccc2Br)c2ccccc21`, 56.2% (active).
As for `CCOc1ccc(OCC(=O)Nc2c3c(nn2C(C)(C)C)CS(=O)(=O)C3)cc1`, the figure is 11.1% (inactive); as for `[O-][n+]1c2c(nn1-c1ccc(Cl)c(Cl)c1)-c1nonc1CC2`, 4.72% (inactive).
